# The supplement of paper PMC6555819
# Test system: VDR:RXRa (NR concentration 270 nM, RXRa partner concentration 90 nM)
# Assay: PBM binding z-score (relative to random genomic background probes); higher = stronger binding; sequences stand for … in GC…GCGATTGACAGCGTAGAATGAAGG
# Description: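 Protein-binding microarray (Agilent 4x180K custom design, double-stranded 60-nt probes: 5' GC cap, 34-nt variable region, 24-nt constant primer region; full probe sequence given). Purified or IVT nuclear receptor:RXRα heterodimers (3:1 NR:RXRα, mostly 270:90 nM) or homodimers were incubated for 1 h in PBS with 2% milk and no ligand, then detected with Alexa488 antibodies. Fluorescence from o1-orientation probes (~5 replicates averaged) was converted to z-scores against 500 random hg19 background probes. Variable regions are seed direct-repeat (DR0–DR5) sites, all their single-nucleotide variants and half-site ablations.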
row,Sequence,PBM binding z-score
1,GCAGACAGGTGAAACGCAGGTAACTCAAGGTGGC,-0.431
2,GCTGATAGGTCAACTGATGGTCAGCTAAAGCTCG,2.69
3,GCTTGTAGATCCAGGTTAAGAAAGACTAAGCTAA,-0.307
4,TAATATAGGTAAAAGGTGAAAGTCGGTGTGGTAA,1.59
5,AGTCAAAGTTCACTAGTTAACGTAAGATTCAGCT,3.88
6,ACACGGAGGACAAAGGTCAGAGCTACGCCAGTGA,3.46
7,TCATATAGGTAAAATGTGAAAGTCGGTGTGGTAA,0.774
8,CGACCAAGGTCAGCAGGTCAGTGAAAGCGACGTG,3.67
9,ATCGAAAGGTCTTGAGGTGAGTATACAGAAAGGC,0.496
10,CCGACTGGGGCAGAAAGGTTACCTTACCATCCGG,0.875
11,GATACAGGGTCAAGGGCAGAGTACGCGTATTGAT,4.62
12,CATACAGGGTCAGCTAGGCCACAGTAGGGACGGC,4.79
13,TAGCCTAGATCATGCGGGCCAGTATAGTGTCGGC,-1.11
14,CCTACTGGGCCACGAAAGGTCATAGATTCAGTGA,3.89
15,ATCTCTTGGTAAAAGTTCAGTGAATCCCGAGGAT,1.14
16,TCTATCAGGCCAGAGGGTCACTCAAGAGGTACGG,2.03
17,CAAACTAGGTAAAAGGTCAAAGTCGAGCCAACCA,4.86
18,GCTACAGGGTCAGCTAGAGGCCAGAGTATGGAAA,3.35
19,TCGAGTAGGTGAGTCGGGGCATTCAGCCAACATA,1.68
20,CAGCCTAGGTCAGGGCCAGTATTGGAGGAACGTT,-0.0862

row,Sequence,PBM binding z-score
1,ATATGTAGGTTAAGGGTTATTCAGGTTGGTTCGC,3.27
2,TCTTTTAGATCAAGCAGGTTAAGAAAGCCTGAGT,0.762
3,CGTCAAAGTTCCACTAAGGTAACGTAAAGCACGC,0.211
4,ACTATTAGTTGAGACGAGGGCAACCGCTAGGTTG,0.628
5,AGAACGAGGGCACGCTGAGTTGATAGCAGAGTAG,2.2
6,GCGACTGGGGCAAAACAGGTTACCATAAGGTTGG,0.212
7,GTAACAAGGTGAATAGGTCGTTGATGAGTAGGCG,1.22
8,CCTCGGAGGAGAACAGGAGGTCAGAGCTGCCAGA,1.29
9,ACTTACGGGTCCACGAGGTTATAGCACGCGTATA,3.52
10,GTACCAAGGTGAATAGGTTGTTGATGAGTAGGCG,1.38
11,GGAACGAGGGCAAGTTGATGGCAGAGTTTGATGG,0.912
12,TCTATTAGTCGATTAGGGCAACCGAAACAGCGGA,0.568
13,ATATGTAGGTTAAGGGTCATTCTGGTTGGTTCGC,4.92
14,TCTTGTCGATCAATAGAGGTTAAGAAAGTGCGCT,1.86
15,CATACAGGGTCAGCTAGGCCAGAGTTGGGACGGC,3.74
16,AGTCAAAGTTCATCTAGATAACGTAAGATATGCT,4.66
17,TCTTGTAGATCAAGCTGGTTAAGAAAGCCTGAGT,0.112
18,TCGTATAGGTAAAAGGTGAAAGTCGGTGTGGTAA,1.58
19,GCGACTGGGGGATCAGCAGGTTACCATAACTTAA,0.855
20,ATCGAAAGGTCGTGAGGGGAGTATACAGAAAGGC,3.55
